Rows were chosen to be rich in hits. Some 9.4% of all compounds tested hit in one or more screens of this group.
Pf growth 48h: P. falciparum growth inhibition at 48 hours (one generation); P. falciparum luciferase growth in erythrocytes, 48 h; Potency, µM (doses to about 28.7 µM), without a hit: at the highest dose activity change, negative = inhibition, most hits filed as inhibitors; hit rate 5.9% among 310,000; AID 504832; also: % is scaled to controls: 0 for no effect and ±100 for the full control effect
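A one-generation exposure of luciferase-tagged malaria parasites in RPMI 1640/Albumax erythrocyte culture, 37 C and 5% CO2. Inhibition is inferred from decreased luminescence after adding detection reagent.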
Pf growth 96h: P. falciparum growth inhibition at 96 hours; hit rate 6.9% among 320,000; P. falciparum luciferase reporter growth, 96 h; Potency, µM (series often up to 28.7 µM), without a hit: at the top dose activity change, negative = inhibition, most hits filed as inhibitors; AID 504834; also: % is scaled to controls: 0 for no effect and ±100 for the full control effect
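Infected RBCs, 2% Hct / 0.05% parasitemia final; luciferase-reporter P. falciparum; cpd 96 h, 37 C, 5% CO2; luciferase detection reagent; luminescence.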
AMA1-RON2 inh: disrupts binding of P. falciparum AMA1 to RON2; AlphaScreen AMA1-biotinylated RON2 peptide binding; Potency, µM (titrated, usually from 58.2 µM), inactives show at the top dose activity change, negative = inhibition, most hits filed as inhibitors; hit rate 0.2% among 360,000; AID 720542;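 also: 0% = vehicle wells and -100% = peptide control; nearly all actives have a fitted effect of over 45% in size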
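AMA1 (3D7) with his tag at 25 nM final met compounds first, then biotinylated RON2 peptide at 25 nM; detection used donor plus acceptor beads, 10 µg/mL apiece, read by AlphaScreen after 30 min at room temperature.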
SARS PLP yeast: SARS-CoV PLP inhibition in yeast. S. cerevisiae expressing SARS-CoV PLpro, growth rescue. Potency, µM (top dose mostly 32.9 µM), without a hit: top-dose activity, positive = growth rescue, hits mostly activators. AID 485353. hit rate 0.19% among 330,000; calls by dose curve; also: 0% is about no effect; nearly all actives have a fitted effect of over 55% in size
* marks the source's active call; other numbers are inactive results; [ ] = remark or other dose. Unless noted, calls follow the shape of the dose curve; as a rule, active = well fitted curve in the direction sought with a large enough effect; inconclusive = small, poorly fitted or top-dose-only effect, or another doubt; inactive = no such curve, though single readings can be large; an effect the other way counts as inactive or inconclusive. Potency is read from the fitted curve at half-maximal effect.

`CCOCCCNCc1cc(Br)ccc1OCc1ccccc1` gave Pf growth 48h 10µM*, Pf growth 96h inconclusive, AMA1-RON2 inh 13% and SARS PLP yeast -30%.
For CC1=C(C(=O)OCc2ccccc2)C(c2cccc3ccccc23)NC(=O)N1CCCC(=O)O (stereo not given) the results were Pf growth 48h inconclusive, Pf growth 96h inconclusive, AMA1-RON2 inh 4% and SARS PLP yeast -9%.
CN(c1ccc(OCc2ccc([N+](=O)[O-])cc2)cc1)S(=O)(=O)c1ccccc1 was read as Pf growth 48h -17%, Pf growth 96h -3%, AMA1-RON2 inh 4% and SARS PLP yeast -2%.
CCN(c1ccccc1)S(=O)(=O)c1ccc(Cl)c(NC(=O)CSc2nncn2C)c1 was read as Pf growth 48h inconclusive, Pf growth 96h 8.3µM*, AMA1-RON2 inh 4% and SARS PLP yeast 1%.
O=C(O)c1cccc(NC(=O)c2cc(NC(=O)c3ccccc3)cc(NC(=O)c3ccccc3)c2)c1 was read as Pf growth 48h 40%, Pf growth 96h 8.3µM*, AMA1-RON2 inh -5% and SARS PLP yeast 6%.
`S=C(NCCCCc1ccccc1)NCc1ccccc1` gave Pf growth 48h 10%, Pf growth 96h inconclusive, AMA1-RON2 inh 23% and SARS PLP yeast 1%.
Screening Cc1ccc(S(=O)(=O)N2CCOCC2)cc1NC(=O)CN1CCN(C)CC1 returned Pf growth 48h -22%, Pf growth 96h -23%, AMA1-RON2 inh 12% and SARS PLP yeast -1%.
For CCC1Nc2ncnc(N3CCN(c4ccccc4)CC3)c2N(Cc2ccc(C)cc2)C1=O (stereo not given) the results were Pf growth 48h inconclusive, Pf growth 96h 12µM*, AMA1-RON2 inh -15% and SARS PLP yeast 1%.
For CCn1c(SCc2ccc([N+](=O)[O-])cc2)nnc1C(C)NC(=O)c1ccccc1Br (stereo not given) the results were Pf growth 48h -22%, Pf growth 96h inconclusive, AMA1-RON2 inh 8% and SARS PLP yeast -9%.
COc1cccc(-c2ccc(NC(=O)C3CCCN(Cc4cnn(C(C)C)c4)C3)cc2)c1 (stereo not given) was read as Pf growth 48h inconclusive, Pf growth 96h 11%, AMA1-RON2 inh -8% and SARS PLP yeast inconclusive.
For CCOc1cc2c(cc1OCC)-n1cccc1C(c1cc(OC)ccc1F)NC2 (stereo not given) the results were Pf growth 48h inconclusive, Pf growth 96h 2.9µM*, AMA1-RON2 inh inconclusive and SARS PLP yeast -4%.
Cc1cc(N/N=C/c2ccc(O)cc2O)nc(-n2nc(C)cc2C)n1 was read as Pf growth 48h 1.9µM*, Pf growth 96h inconclusive, AMA1-RON2 inh 22% and SARS PLP yeast 18%.
`CC(=O)Nc1sc2c(c1C(c1ccc(Cl)cc1)N1CCOCC1)CCCC2` (stereo not given) gave Pf growth 96h 1.3µM*, AMA1-RON2 inh -17% and SARS PLP yeast 0%.
CC(=O)OCc1c(C(F)(F)F)nn(C)c1Oc1ccccc1 was read as Pf growth 48h 0%, Pf growth 96h 17%, AMA1-RON2 inh 36% and SARS PLP yeast 3%.
Screening CCOC(=O)N1CCN(C(=O)c2ccc3c(c2)NC(=O)/C(=C\c2ccc(OC)c(OC)c2)S3)CC1 returned Pf growth 48h inconclusive, Pf growth 96h 13µM*, AMA1-RON2 inh 6% and SARS PLP yeast 2%.
Screening CCN(c1ccccc1)S(=O)(=O)c1ccc(NC(=S)NC(=O)c2cccs2)cc1 returned Pf growth 48h inconclusive, Pf growth 96h inconclusive, AMA1-RON2 inh 94% and SARS PLP yeast 4%.
For CCOC(=O)N1CCN(C(=O)c2cc3c(s2)-c2ccccc2OC3)CC1 the results were Pf growth 48h 0%, Pf growth 96h 8.3µM*, AMA1-RON2 inh 18% and SARS PLP yeast -7%.
`COC(=O)C1=C(c2ccc(S(C)(=O)=O)cc2)C[C@@H]2CC[C@H]1N2C(=O)NCc1ccc(F)cc1` gave AMA1-RON2 inh 1%.
COc1ccc(CN2CCC(CO)(CCOc3ccccc3)CC2)cc1C was read as Pf growth 48h 10µM*, Pf growth 96h 4%, AMA1-RON2 inh -5% and SARS PLP yeast 1%.
Screening COC(=O)c1c(NC(C)=O)sc(C(=O)Nc2ccccc2F)c1C returned Pf growth 48h 50%, Pf growth 96h 41%, AMA1-RON2 inh 24% and SARS PLP yeast 1%.
`Cc1ccc(Cn2nnnc2CN2CCC(O)(c3ccccc3F)CC2)cc1` gave Pf growth 48h 15µM*, Pf growth 96h 39%, AMA1-RON2 inh -3% and SARS PLP yeast -19%.
CN(C)C(CNC(=O)c1cc(-c2ccco2)nc2ccccc12)c1ccccc1 (stereo not given) was read as AMA1-RON2 inh inconclusive and SARS PLP yeast 10µM*.
Screening COc1ccc2c(c1OC)C(=O)O[C@@H]2[C@H]1c2cc3c(cc2CCN1C)OCO3 returned Pf growth 48h inconclusive, Pf growth 96h -13% and AMA1-RON2 inh -3%.
Screening C=C(C)COc1ccc(-c2nc(N)ncc2Oc2ccc(OC)cc2)c(O)c1 returned Pf growth 48h inconclusive, Pf growth 96h 3%, AMA1-RON2 inh -7% and SARS PLP yeast -1%.
`CCn1nc(C)c(Oc2ccccc2O)c1C` gave Pf growth 48h -1%, Pf growth 96h 12µM*, AMA1-RON2 inh 0% and SARS PLP yeast 8%.
For COc1ccccc1N1CCN(c2ccnc3cc(Cl)ccc23)CC1 the results were Pf growth 48h inconclusive, Pf growth 96h 0.47µM*, AMA1-RON2 inh -19% and SARS PLP yeast -9%.
`CCOC(=O)c1cnc2ccccc2c1Nc1ccc(C(=O)O)cc1` gave Pf growth 48h inconclusive, Pf growth 96h inconclusive, AMA1-RON2 inh -27% and SARS PLP yeast 0%.
`COc1cc(-c2cc(C(=O)Nc3ccc(S(=O)(=O)NCc4ccco4)cc3)c3ccccc3n2)cc(OC)c1OC` gave Pf growth 48h 10µM*, Pf growth 96h 17µM*, AMA1-RON2 inh 3% and SARS PLP yeast 2%.
For O=C(Nc1cccc(F)c1)c1cccnc1 the results were Pf growth 48h -1%, Pf growth 96h 7.4µM*, AMA1-RON2 inh 2% and SARS PLP yeast -4%.
Cc1csc2ncc(C(=O)Nc3ccc(C(F)(F)F)cc3)c(=O)n12 was read as Pf growth 48h 25%, Pf growth 96h 24%, AMA1-RON2 inh -2% and SARS PLP yeast 3%.
Screening O=C(c1cc(-c2cccnc2)nc2ccc(Cl)cc12)N1CCN(S(=O)(=O)c2cccs2)CC1 returned Pf growth 48h 6%, Pf growth 96h -40%, AMA1-RON2 inh 3% and SARS PLP yeast 1%.
COc1ccc(C2CC(=O)C(C3NCCc4ccccc43)=C(O)C2n2cncn2)cc1 (stereo not given) was read as Pf growth 48h 17µM*, Pf growth 96h 66%, AMA1-RON2 inh -10% and SARS PLP yeast 0%.
Screening C=CCn1c(SCC(=O)c2cc(C)n(CC3CCCO3)c2C)nnc1-c1ccccc1 (stereo not given) returned Pf growth 48h inconclusive, Pf growth 96h 9.3µM*, AMA1-RON2 inh 29% and SARS PLP yeast 3%.
`Cc1cc(NC(=O)CCC(=O)N(c2ccccc2C)C(C(=O)NC2CCCC2)c2ccccc2)no1` (stereo not given) gave Pf growth 48h inconclusive, Pf growth 96h -68%, AMA1-RON2 inh -1% and SARS PLP yeast -2%.
Screening CN(C(=O)COC(=O)c1cc([N+](=O)[O-])ccc1Sc1ccccc1)C1CCS(=O)(=O)C1 (stereo not given) returned Pf growth 48h inconclusive, Pf growth 96h -13%, AMA1-RON2 inh -7% and SARS PLP yeast 0%.
For Cc1ccc(S(=O)(=O)N2CCC(=O)N([C@H](COCc3ccc(C(F)(F)F)cc3)Cc3ccccc3)CC2)cc1 the results were AMA1-RON2 inh 1%.
